Bioassay records (PubChem BioAssay)
Sampled rows, rich in hits. Any-hit rate of the full collection: about 3%.
KDM5B inh = blocks human KDM5B histone demethylase activity. KDM5B demethylase, FDH-coupled NADH fluorescence (FDH is formaldehyde dehydrogenase). Potency, µM (series often up to 57.7 µM), actives largely listed as inhibitors. 2.6% of 220,000 active. AID 1347165; note: potency is the fitted concentration of half-maximal effect; 0% is about no effect; nearly all actives have a fitted effect of over 70% in size
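KDM5BΔAP (200 nM final) in 50 mM HEPES pH 7.5, 0.01% Tween-20 was preincubated 10 min at RT with compound over a concentration range. Substrate mix (H3K4me3 12.5 µM, α-KG 25 µM, Fe²⁺, ascorbate, NAD⁺, FDH) was added, and NADH fluorescence change over 30 min gave dose-response curves.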
IP6K1 inh = inhibitors of human IP6K1; Q92551; AID 1645851; 0.81% of 140,000 active; IP6K1 kinase, ADP-Glo luminescence, 2 h; active compounds read low; activity change, % (series mostly up to about 58 µM); in the data active = activity change below about -25%; note: % is set by controls: 0 for no effect and ±100 for the full control effect
Target sequence (Q92551 whole entry, looked up): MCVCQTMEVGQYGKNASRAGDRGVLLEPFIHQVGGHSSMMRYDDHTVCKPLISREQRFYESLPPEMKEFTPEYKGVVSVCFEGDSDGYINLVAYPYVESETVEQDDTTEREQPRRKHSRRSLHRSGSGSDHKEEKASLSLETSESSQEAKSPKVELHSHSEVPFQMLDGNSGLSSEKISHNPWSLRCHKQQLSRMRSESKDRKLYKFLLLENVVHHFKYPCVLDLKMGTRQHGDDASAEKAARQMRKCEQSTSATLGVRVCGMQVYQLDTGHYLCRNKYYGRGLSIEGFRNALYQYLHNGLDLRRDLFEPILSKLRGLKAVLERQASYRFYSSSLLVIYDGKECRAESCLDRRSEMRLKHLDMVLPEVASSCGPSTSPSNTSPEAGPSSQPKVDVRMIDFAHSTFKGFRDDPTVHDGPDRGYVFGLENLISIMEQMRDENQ
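ADP-Glo luminescence measures ADP made by human IP6K1 during a 2 h RT reaction with ATP/IP6 (mix at 1.3 mM/130 uM); top library doses 57.5 and 19.1 uM final.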
SNCA viab count = cell viability loss counter-screen; 0.12% of 150,000 active; Potency, µM (series often up to 57.1 µM), for inactives: top-dose activity change, negative = cytotoxicity, most hits filed as cytotoxic; HEK-293-SNCA-luc viability, GF-AFC fluorescence, 24 h;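 note: potency is the fitted concentration of half-maximal effect; 0% = DMSO-treated cells and -100% = medium-only wells without cells; nearly all actives have a fitted effect of over 30% in size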
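Cytotoxicity counterscreen: after 24 h compound treatment of genome-edited SNCA-luciferase HEK-293 cells, live-cell protease substrate GF-AFC read by fluorescence after 30 min; activity scaled between DMSO (0%) and medium-only (-100%), curves Hill-fitted.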
SNCA expr inh = inhibitors of alpha-synuclein (SNCA) gene expression; HEK-293 SNCA-luciferase knock-in, luminescence, 24 h; Potency, µM (series often up to 57.2 µM), for inactives: top-dose activity change, negative = inhibition, most hits filed as inhibitors; 0.17% of 140,000 active; AID 1671194;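 note: potency is the fitted concentration of half-maximal effect; plate controls were DMSO cells for no effect and cell-free wells for full effect; nearly all actives have a fitted effect of over 45% in size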
* = called active by the depositor; [ ] = another dose, or the depositor's remark. Unless noted, calls come from the whole dose curve; as a rule, active = well fitted curve in the direction sought with a large enough effect; inconclusive = small, poorly fitted or top-dose-only effect, or another doubt; inactive = no such curve, though single readings can be large; an effect the other way counts as inactive or inconclusive.

Screening Cn1ccc(NC(=O)c2ccc(-c3ncc4cnc(-c5cccc(F)c5)cn34)cc2)n1 returned KDM5B inh inconclusive, IP6K1 inh -9, SNCA viab count -9%[87.6 µM] and SNCA expr inh -9%[87.6 µM].
`Cn1ncc2c(C(=O)NCC#N)cc(-c3ccc(F)cc3)nc21` gave IP6K1 inh 2.
O=C(Nc1ccc(Br)cc1)N1CCSc2ccccc21 was read as KDM5B inh inactive.
`Cc1[nH]c(/C=C2\C(=O)Nc3ccc(S(=O)(=O)N(C)c4cccc(Cl)c4)cc32)c(C)c1C(=O)N1CCN(C)CC1` gave IP6K1 inh 15 and SNCA viab count -30%.
For CN(C)C(=O)c1cccnc1OC1CCNCC1 the results were KDM5B inh inconclusive, IP6K1 inh 12, SNCA viab count 7% and SNCA expr inh 51%.
Screening COCCn1c(=O)c2c(n1Cc1ccccc1)CN(Cc1ccc(C(C)C)cc1)CC2 returned KDM5B inh inconclusive, IP6K1 inh 0, SNCA viab count -22%[87.6 µM] and SNCA expr inh -15%[87.6 µM].
For O=C(NCc1ccc(C(F)(F)F)cc1)c1nc2cccnc2n(C2CC2)c1=O the results were IP6K1 inh 8, SNCA viab count 0% and SNCA expr inh 21%.
Oc1ccccc1-c1cc(C2=CCOCC2)c2cncn2c1 was read as KDM5B inh 32µM*, IP6K1 inh -13, SNCA viab count 2%[87.6 µM] and SNCA expr inh 2%[87.6 µM].
Screening CC(=O)N1CCCC2(C1)CN(C)c1ccc(C(=O)NCC3CC3)cc12 (stereo not given) returned KDM5B inh 28µM*, IP6K1 inh -2, SNCA viab count 3%[87.6 µM] and SNCA expr inh 25%[87.6 µM].
COc1ccc(C(=O)NCc2nnc3ccc(-c4ccc(Cl)cc4)nn23)c(OC)c1 was read as KDM5B inh inactive, IP6K1 inh 19, SNCA viab count -3% and SNCA expr inh 2%.
For Cc1ccc2c(c1)C1CC(c3ccccc3Cl)=NN1C1(CCN(S(C)(=O)=O)CC1)O2 (stereo not given) the results were KDM5B inh inactive.
`CC(C)NC(=O)c1ccc2nccn2c1` gave KDM5B inh 141µM*, IP6K1 inh -11, SNCA viab count 1%[87.6 µM] and SNCA expr inh 17%[87.6 µM].
For Oc1ccc(NCc2ccc(OCc3ccccc3)cc2)cc1 the results were KDM5B inh inconclusive, IP6K1 inh -1, SNCA viab count -15% and SNCA expr inh 7%.
Screening O=C(Cc1c[nH]c2ncc(-c3ccc(F)cc3)cc12)NCc1cccnc1 returned KDM5B inh 28µM*, IP6K1 inh -18, SNCA viab count -3%[87.6 µM] and SNCA expr inh 0%[87.6 µM].
For Cc1noc(C)c1-c1cc2c(cc(C)n2CCN(C)C)c(-c2ccccc2)n1 the results were KDM5B inh 32µM*, IP6K1 inh -3, SNCA viab count -16%[87.6 µM] and SNCA expr inh 0%[87.6 µM].
CC(C)c1noc(-c2cccn3c(CNC(=O)c4ccco4)nnc23)n1 was read as KDM5B inh 22µM*, IP6K1 inh -2, SNCA viab count 5% and SNCA expr inh -17%.
c1cnc(N2CC[C@H](c3nnc(-c4ccncc4)o3)C2)nc1 was read as KDM5B inh 32µM*, IP6K1 inh 7, SNCA viab count -9%[87.6 µM] and SNCA expr inh 13%[87.6 µM].
`O=c1c2nc(NCc3cccs3)ccc2ncn1Cc1ccccc1` gave KDM5B inh 40µM*, IP6K1 inh 12, SNCA viab count -6%[87.6 µM] and SNCA expr inh 19%[87.6 µM].
`CCc1noc(-c2cccn3c(CNC(=O)c4ccc(OC)cc4)nnc23)n1` gave KDM5B inh inconclusive, IP6K1 inh 8, SNCA viab count -17% and SNCA expr inh 7%.
CN(C)c1nc2c(c(=O)[nH]1)CCN(Cc1ccc(Cl)c(F)c1)CC2 was read as KDM5B inh 28µM*, IP6K1 inh 18, SNCA viab count 21% and SNCA expr inh 16%.
Screening CN1[C@@H](CCC(=O)NCc2ccco2)CNC(=O)[C@H]2NCC[C@H]21 returned KDM5B inh inactive, IP6K1 inh -4, SNCA viab count 0%[87.6 µM] and SNCA expr inh 17%[87.6 µM].
CC1(C(=O)NCCc2ccccn2)CCc2cnc(NCc3ccccc3)nc21 (stereo not given) was read as KDM5B inh 32µM*, IP6K1 inh -9, SNCA viab count 2%[87.6 µM] and SNCA expr inh inconclusive.
